In the library only some 19% were active in any assay of this set; here they are far more common.
S-ASM inh: inhibitors of human secretory acid sphingomyelinase. P17405. placental ASM, HMU-PC fluorogenic substrate, 60 min. Potency, µM (series often up to 57.5 µM), without a hit: at the top dose activity change, negative = inhibition, actives largely listed as inhibitors. hit rate 0.006% among 340,000. AID 504937; further: potency means the concentration at half of the fitted maximal effect
Target sequence (P17405 47-631 limits assumed): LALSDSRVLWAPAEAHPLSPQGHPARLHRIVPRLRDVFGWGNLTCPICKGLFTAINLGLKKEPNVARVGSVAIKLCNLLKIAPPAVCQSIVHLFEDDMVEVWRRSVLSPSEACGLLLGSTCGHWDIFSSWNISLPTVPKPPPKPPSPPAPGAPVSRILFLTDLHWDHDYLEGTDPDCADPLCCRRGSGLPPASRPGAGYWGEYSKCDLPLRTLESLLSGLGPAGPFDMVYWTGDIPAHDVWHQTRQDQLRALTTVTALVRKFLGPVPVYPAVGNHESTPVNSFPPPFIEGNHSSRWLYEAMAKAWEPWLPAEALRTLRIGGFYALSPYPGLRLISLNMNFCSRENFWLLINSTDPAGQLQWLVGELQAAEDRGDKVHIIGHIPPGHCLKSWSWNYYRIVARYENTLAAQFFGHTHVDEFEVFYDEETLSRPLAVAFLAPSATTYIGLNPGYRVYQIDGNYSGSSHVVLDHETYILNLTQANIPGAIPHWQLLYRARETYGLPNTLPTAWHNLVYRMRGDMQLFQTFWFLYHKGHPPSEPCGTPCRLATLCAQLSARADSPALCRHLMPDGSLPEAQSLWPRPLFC
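HMU-PC0 cleavage (9 uM final) by human placental ASM, 60 min at 37 °C following 10 min compound exposure at RT; stopped at pH 10, fluorescence Ex 386/Em 447 nm.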
IL1B secr inh: blocks inflammasome-driven IL-1 beta release; activity change, % at 57.5 µM; AID 743279; THP-1 LPS/ATP IL-1B secretion, AlphaLISA, 16 h; stronger effect = lower value; hit rate 4.7% among 360,000; in the data active means activity change below about -50%; inconclusive means mostly about -30% to -49%; further: on the % scale 0 is the no-effect control and ±100 the full control effect
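Secreted IL-1B measured by AlphaLISA bead assay after 16 h compound exposure of THP-1 cells; compounds (final up to 57.5 uM) added 1 h before LPS (250 ng/mL) and ATP (1.25 mM) stimulation; lower signal means less secretion.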
HepG2 viability: HepG2 cytotoxicity, counter-screen for TGF-b inhibitors; HepG2 CAGA-GFP viability, ATP luminescence, 18 h; Potency, µM (series often up to 46.1 µM), inactives show at the top dose activity change, negative = cytotoxicity, most hits filed as cytotoxic; hit rate 0.76% among 410,000; AID 588856; further: potency means the concentration at half of the fitted maximal effect
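HepG2 CAGA-GFP cells (1000/well, DMEM with 1% FBS) received compound, then TGF-beta at 500 pg/mL final, and were incubated 18 hours at 37 degrees C. Viability was read by CellTiter-Glo luminescence. Media-only wells were set as complete cell-killing and DMSO as no toxicity.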
DT40 TDP1 no CPT: qHTS for Inhibitors of human tyrosyl-DNA phosphodiesterase 1 (TDP1): qHTS in cells in absence of CPT; Potency, µM (top dose mostly 46.2 µM), inactives show top-dose activity change, negative = growth inhibition, usual class: inhibitors; hit rate 15% among 420,000; DT40 Tdp1-/- hTDP1 cells, no CPT, ATP luminescence, 48 h; further: potency means the concentration at half of the fitted maximal effect; on the % scale 0 is the no-effect control and ±100 the full control effect; nearly all actives have a fitted effect of over 55% in size
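Chicken DT40 Tdp1-/- cells complemented with human TDP1, screened without camptothecin (DMSO vehicle only), 400 cells/well. Compounds pin-transferred, cells incubated at 37 °C for at least 48 hr. Growth read as ATP-dependent luminescence (CellTiter-Glo, 30 min at RT).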
TDP1 cell CPT: DT40-hTDP1 cell growth loss with CPT. chicken DT40 Tdp1-/-;hTDP1 cells + 20 nM CPT, ATP luminescence, 48 h. AID 686979. Potency, µM (doses to about 46.2 µM), for the others: at the highest dose activity change, negative = growth inhibition, actives largely listed as inhibitors. hit rate 12% among 420,000; further: potency means the concentration at half of the fitted maximal effect; on the % scale 0 is the no-effect control and ±100 the full control effect; nearly all actives have a fitted effect of over 55% in size
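Chicken DT40 Tdp1-/- cells complemented with human TDP1, 400 cells/well, exposed to compounds plus 20 nM camptothecin for at least 48 h at 37 C; viability read as ATP content by CellTiter-Glo luminescence.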
TGFb inhibitor: inhibitors of TGF-b signaling; AID 588855; hit rate 1.2% among 410,000; Potency, µM (titrated, usually from 46.1 µM), without a hit: top-dose activity, negative = inhibition, usual class: inhibitors; HepG2 CAGA-GFP TGF-b/SMAD3 reporter, GFP fluorescence, 18 h; TGF-beta stimulated, 500 pg/mL final; further: potency means the concentration at half of the fitted maximal effect; on the % scale 0 is the no-effect control and ±100 the full control effect; nearly all actives have a fitted effect of over 65% in size
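GFP signal (ex488/em500-530) from TGF-beta-stimulated HEPG2 CAGA-GFP cells, 500 pg/mL final, 18 h at 37 degrees C in DMEM plus 1% FBS, normalized to unstimulated and DMSO-stimulated controls.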
Starred values were filed as active, the others as inactive; ! = not confirmed by another sample. Unless noted, the call rests on the fitted dose curve; in most records, active means well fitted curve in the direction sought with a large enough effect; inconclusive means small, poorly fitted or top-dose-only effect, or another doubt; inactive means no such curve, though single readings can be large; an effect the other way counts as inactive or inconclusive.

`Cc1ccc(-c2nc3ncccc3o2)cc1NC(=O)c1cccc(OCC(C)C)c1` gave HepG2 viability -3%, DT40 TDP1 no CPT inconclusive, TDP1 cell CPT -28% and TGFb inhibitor 2%.
For CC1=C(C/C(C)=C/c2ccccc2)/C(=C/CO)[C@@H]2OC(=O)O[C@]2(C)C12CC2 the results were S-ASM inh 1%, IL1B secr inh 4, HepG2 viability -6%, DT40 TDP1 no CPT 12µM*, TDP1 cell CPT 8.2µM* and TGFb inhibitor inconclusive.
N#CCCn1cc(C(=O)Nc2ccc([N+](=O)[O-])cc2)c(-c2ccc3c(c2)OCCO3)n1 was read as S-ASM inh 4%, IL1B secr inh -15, HepG2 viability 12%, DT40 TDP1 no CPT -15%, TDP1 cell CPT -6% and TGFb inhibitor 5%.
`c1cc2c(cc1-c1ccc3c(c1)OCO3)CNCc1cnnn1-2` gave IL1B secr inh 0, HepG2 viability -2%, DT40 TDP1 no CPT inconclusive, TDP1 cell CPT inconclusive and TGFb inhibitor 3%.
`CCCc1cc(N2CCN(c3ccc(OC)cc3)CC2)n2cnnc2n1` gave HepG2 viability -21%, DT40 TDP1 no CPT 12µM*, TDP1 cell CPT 16µM* and TGFb inhibitor inconclusive.
For CCOP(=O)(OCC)C(Nc1cccc(C(F)(F)F)c1)c1ccc(C)cc1 (stereo unspecified) the results were S-ASM inh 0%, IL1B secr inh -16, HepG2 viability -29%, DT40 TDP1 no CPT 18µM*, TDP1 cell CPT inconclusive and TGFb inhibitor inconclusive.
CCN1C(=NCCOC)N[C@@H](c2cccc(F)c2)C(C(=O)OC)=C1C was read as S-ASM inh 14%, IL1B secr inh -10, HepG2 viability -5%, DT40 TDP1 no CPT -23%, TDP1 cell CPT -4% and TGFb inhibitor inconclusive.
`COc1ccc2c(c1)c(C(=O)O)c(C)n2C(C)C` gave S-ASM inh -1%, IL1B secr inh 14, HepG2 viability 12%, DT40 TDP1 no CPT -27%, TDP1 cell CPT -14% and TGFb inhibitor 14%.
O=C1CN=C(c2cccs2)c2c(sc3c2CCCC3)N1 was read as S-ASM inh 0%, IL1B secr inh 29, HepG2 viability -21%, DT40 TDP1 no CPT inconclusive, TDP1 cell CPT 16µM* and TGFb inhibitor -19%.
Screening CC1(C)C(O)CC(O)[C@]2(C)C1CC(=O)[C@]1(C)C2CC[C@@]2(C)C(c3ccoc3)OC(=O)C3OC321 (stereo partly specified) returned DT40 TDP1 no CPT -8% and TDP1 cell CPT inconclusive.
`COc1ccc(C(c2nnnn2Cc2ccccc2)N2CCC3(CC2)C(=O)NCN3c2ccccc2)cc1` (stereo unspecified) gave IL1B secr inh -58*, HepG2 viability -1%, DT40 TDP1 no CPT inconclusive, TDP1 cell CPT inconclusive and TGFb inhibitor 11µM*.
COC(=O)C1=C(c2ccc(S(C)(=O)=O)cc2)C[C@@H]2CC[C@H]1N2C(=O)NCc1ccc(F)cc1 was read as S-ASM inh -3%, IL1B secr inh 41, HepG2 viability -12%, DT40 TDP1 no CPT -14%, TDP1 cell CPT 0% and TGFb inhibitor -1%.
Screening C[C@]12CC[C@H](O)CC1=CCC1C2CC[C@]2(C)C(=O)[C@H](Br)CC12 (stereo partly specified) returned S-ASM inh 1%, IL1B secr inh -106*, HepG2 viability 0%, DT40 TDP1 no CPT inconclusive, TDP1 cell CPT inconclusive and TGFb inhibitor inconclusive.
For OC1CCC(Nc2ccn3nc(-c4cccc(OCc5ccccc5)c4)cc3n2)CC1 (stereo unspecified) the results were IL1B secr inh 11, HepG2 viability -25%, DT40 TDP1 no CPT inconclusive, TDP1 cell CPT inconclusive and TGFb inhibitor -19%.
Screening O=Cc1cn(CCCOc2ccccc2)c2ccccc12 returned S-ASM inh -8%, IL1B secr inh -14, HepG2 viability -23%, DT40 TDP1 no CPT inconclusive, TDP1 cell CPT inconclusive and TGFb inhibitor inconclusive.
`CC[C@H]1CN(C)CCc2c([nH]c3ccccc23)C(=O)C[C@@H]1/C(=C\OC)C(=O)OC` gave S-ASM inh 10%, IL1B secr inh -7, HepG2 viability -14%, DT40 TDP1 no CPT -19%, TDP1 cell CPT 29µM* and TGFb inhibitor 2%.
`Cc1ccc(CC(=O)N2CCN(C)CC2)cc1` gave S-ASM inh -3%, IL1B secr inh 0, HepG2 viability -24%, DT40 TDP1 no CPT 16%, TDP1 cell CPT 1% and TGFb inhibitor -19%.
`Cc1ncc([N+](=O)[O-])n1CCOC(N)=O` gave S-ASM inh 6%, IL1B secr inh -3, HepG2 viability -16%, DT40 TDP1 no CPT -5%, TDP1 cell CPT 4% and TGFb inhibitor -4%.
COc1ccc2nc(-c3ccc(CN4CCC(n5c(=O)[nH]c6ccccc65)CC4)cc3)c(-c3ccccc3)nc2c1 was read as IL1B secr inh -61*, DT40 TDP1 no CPT 15µM* and TDP1 cell CPT 18µM*.
For O=CC1=C(N2CCOCC2)/C(=C\c2ccccc2)CC1 the results were S-ASM inh -5%, IL1B secr inh inconclusive, HepG2 viability -4%, DT40 TDP1 no CPT inconclusive, TDP1 cell CPT inconclusive and TGFb inhibitor -6%.
`COc1ccccc1-n1c(-c2ccccc2Cl)nc2ccccc2c1=O` gave S-ASM inh -4%, IL1B secr inh 0, HepG2 viability 6%, DT40 TDP1 no CPT 15µM*, TDP1 cell CPT inconclusive and TGFb inhibitor 19%.
Cc1ccc(Cn2cccc(C(=O)Nc3nnc(C)s3)c2=O)cc1 was read as HepG2 viability -15%, DT40 TDP1 no CPT -22%, TDP1 cell CPT -23% and TGFb inhibitor 6%.
`COc1ccc(-c2coc3cc(OC(=O)N4CCOCC4)ccc3c2=O)cc1` gave S-ASM inh 5%, IL1B secr inh 0, HepG2 viability -17%, DT40 TDP1 no CPT 18µM*, TDP1 cell CPT 13µM* and TGFb inhibitor -26%.
For CC(=O)[C@H]1CC[C@H]2[C@@H]3CCC4=CC(=O)CC[C@]4(C)[C@H]3CC[C@]12C the results were S-ASM inh 3%, IL1B secr inh inconclusive, HepG2 viability 2%, DT40 TDP1 no CPT 18µM*, TDP1 cell CPT 27µM* and TGFb inhibitor 5%.
Cc1ccc(C(=O)COC(=O)Cc2ccccc2)cc1 was read as IL1B secr inh 0, HepG2 viability -25%, DT40 TDP1 no CPT -2%, TDP1 cell CPT -4% and TGFb inhibitor -16%.

Source: PubChem (National Center for Advancing Translational Sciences (NCATS))
